Assay results: PubChem BioAssay (NCATS)
Inconclusive results are not listed. Unmarked numbers belong to inactive results. Active and inactive are the calls of the source. Calls come from the whole dose curve; as a rule, active = well fitted inhibition curve with a large enough effect; inconclusive = small, poorly fitted or top-dose-only effect; inactive = flat fitted curve, though single readings scatter.

Molecular target: Aldehyde dehydrogenase, mitochondrial (Homo sapiens) (UniProt P05091)
Experiment: qHTS for Inhibitors of the Aldehyde Dehydrogenase Family (ALDH2) Primary screen (AID 2061308);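 note: plate controls were vehicle for no effect and reference inhibitor for full effect; nearly all actives have a fitted effect of over 55% in size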
Conditions: ALDH2 enzyme inhibition qHTS, 1536-well; series mostly up to 56 µM; activity change, negative = inhibition: at the top concentration

Row | Compound | activity change, negative = inhibition | Potency
1 | CC(C)(C)N=Cc1c(-c2ccccc2)no[n+]1[O-] | 9.18% | –
2 | CC1OC2OC3C(OCC(O)C3O)OC(=O)C34CCC(C)(C)CC3C3=CCC5C6(C)CC(O)C(OC7OC(CO)C(O)C(O)C7OC7OCC(OC(=O)CC(C)(O)CC(=O)OC1C(OC1OCC(O)C(O)C1O)C2O)C(O)C7O)C(C)(CO)C6CCC5(C)C3(C)CC4O (stereo not given) | 1.27% [at 28 µM] | –
3 | COc1cccc(C2c3c(ncn(-c4cccc(Br)c4)c3=N)Oc3ccc4ccccc4c32)c1 (stereo not given) | 0.313% | –
4 | Cc1csc(CNc2ncnc3ccc(-c4ccc5c(c4)OCCO5)cc23)c1 | 0.0885% | –
5 | COc1ccc(-c2nnc3n2N=C(c2cc(OC)ccc2OC)CS3)c(OC)c1 | 16.1% | –
6 | Cc1nc(NC2CCCCC2)c2nc(-c3ccccc3)n(C(C)CN(C)C)c2n1 (stereo not given) | 5.3% | –
7 | COc1cc(-c2nc(Nc3ccc(F)c(F)c3)c3ccccc3n2)c(F)cn1 | 8.35% | –
8 | Cc1cccc(C)c1SC1=NS(=O)(=O)c2ccccc21 | – | inactive
9 | CCOc1ccc(CCNC(=O)C2=C(C)OCCO2)cc1OCC | -1.79% | –
10 | COc1cc(O)c(C(CC(=O)N2CCC[C@H](C)C2)c2ccc3c(c2)OCO3)c(OC)c1 (stereo not given in full) | -4.01% [at 114 µM] | –
11 | Cc1ccccc1-c1ccc(=O)n(CC(=O)NCCc2ccccc2)n1 | 6.84% | –
12 | c1cncc(CNc2ncnc3ccc(-c4ccc5c(c4)OCO5)cc23)c1 | 4.05% | –
13 | Cc1ccc(S(=O)(=O)Nc2cnccc2C(=O)Nc2nc(-c3cccc(Cl)c3)cs2)cc1 | -16% | –
14 | COc1cccc(C2C(C#N)=C(NC(=O)CCc3ccccc3)Oc3ccc4ccccc4c32)c1 (stereo not given) | 4.64% | –
15 | CC(C)c1nc(Nc2nc3ccccc3o2)nc2c1CCCC2 | -3.18% | –
16 | Cc1nc(Nc2ccccc2)c2nc(-c3ccccc3)n(CCCN3CCCCC3C)c2n1 (stereo not given) | 13.3% | –
17 | O=C(Nc1ccccc1)Nc1ccccc1 | 10.6% | –
18 | Cn1nnnc1Sc1ncnc2scc(-c3ccccc3S(C)(=O)=O)c12 | -9.47% | –
19 | COC(=O)C1=CO[C@@H](O[C@@H]2O[C@H](CO)[C@@H](O)[C@H](O)[C@H]2O)[C@H]2[C@@H]1CC(OC)O[C@@H]2C (stereo not given in full) | 3.37% [at 28 µM] | –
20 | COc1ccccc1S(=O)(=O)Nc1cnccc1C(=O)Nc1nc(-c2ccccc2)cs1 | -11.6% | –
21 | CSc1cnc(-c2ccccc2C(C)C)nc1NCc1ccc(-c2cccnc2)cc1 | -8.93% | –
22 | Cc1ccc(S(=O)(=O)n2cc(C(=O)Nc3ccc(-c4ccccc4)cc3)c3ccccc32)cc1 | -5.5% | –
23 | FC(F)(F)c1ccccc1-c1nc(NCc2ccc(C3CCCCC3)cc2)c2ccccc2n1 | 3.57% | –
24 | C=C[C@H]1CN2CC[C@H]1C[C@@H]2C(O)c1ccnc2ccc(OC)cc12 (stereo not given in full) | 4.04% | –
25 | Cc1cc(C)nc(NC(=S)N2CCN(c3cccc(Cl)c3Cl)CC2)c1 | -20.8% | –
